In PubChem BioAssay (NCATS):
Records with an inconclusive call do not appear. Unmarked numbers belong to inactive results. Activity calls are given as the source filed them. The call rests on the fitted dose curve; in most records, active means well fitted inhibition curve with a large enough effect; inconclusive means small, poorly fitted or top-dose-only effect; inactive means flat fitted curve, though single readings scatter.

Assay: Drug repurposing screens with cells derived from glioblastoma tumor samples (AID 1345199); further: nearly all actives have a fitted effect of over 40% in size
Conditions: GBM patient neurospheres viability, ATP luminescence, 48 h
Protocol: CD133+ cells were isolated from GBM patient biopsies and cultured as neurospheres. Neurospheres from four patients were used to screen the NCATS pharmaceutical collection (NPC) library of approved drugs and bioactive compounds. […] The neurospheres were incubated with drugs for 48 hours in 1536-well format, then assayed with an ATP content cell viability assay. […] These hits were cherry picked to confirm activity in the four original GBM lines screened plus three other slower growing GMB lines (unable to yield enough cells for a full primary screen). Variable activities of the confirmed primary hits in the different GBM patient lines were observed. The patient line 206 responded to the greatest number of compounds and line 923 responded to the least amount of active compounds.

[1] = at 45.9 µM (top of the series), tumour line B
[2] = at 45.9 µM (top of the series), tumour line D
[3] = at 46 µM (top of the series), tumour line A
[4] = at 46.1 µM (top of the series), tumour line C
On the % scale 0 is the no-effect control and ±100 the full control effect; potency means the concentration at half of the fitted maximal effect.

Row | Compound | activity, negative = cell killing [1] | activity, negative = cell killing [2] | activity, negative = cell killing [3] | activity, negative = cell killing [4] | Potency (tumour line A) | Potency (tumour line B) | Potency (tumour line D)
1 | CC(=O)OCC(=O)[C@@]1(O)CCC2C3CCC4=CC(=O)CC[C@]4(C)C3[C@@H](O)C[C@@]21C (stereo not given in full) | -6.98% | -11.4% | -11.4% | 20.9% |  |  | 
2 | CC(C(=O)O)c1ccc(/C=C2\CCCCC2=O)cc1 (stereo not given) | -2.39% | -17% | -27.9% | 3.8% |  |  | 
3 | O=C(O)/C=C(\CC(=O)O)C(=O)O | -11.5% | -18% |  |  | 20 µM (active) |  | 
4 | CC(=O)OCC(=O)[C@@]1(O)[C@H](OC(C)=O)C[C@H]2[C@@H]3CCC4=CC(=O)C=C[C@]4(C)[C@@]3(F)[C@@H](O)C[C@@]21C | -11.4% | -13% | -9.78% | -2.85% |  |  | 
5 | Oc1ccccc1 | 8.9% | -14.6% |  | -15.8% |  |  | 
6 | CC(=O)OCC[N+](C)(C)C | -0.685% | 1.13% | -13.5% | 18% |  |  | 
7 | CCN1C(=O)c2ccccc2C1Nc1ccc(OCCN2CCCCC2)cc1 (stereo not given) | -27.4% |  |  |  | 7.94 µM (active) |  | 
8 | OC(CCCN1CCCCC1)(c1ccccc1)c1ccccc1 | 9.15% | -27.2% |  | -3.12% | 11.2 µM (active) |  | 
9 | CO/N=C(/C(=O)N[C@@H]1C(=O)N2C(C(=O)OCOC(=O)C(C)(C)C)=C(C)CS[C@H]12)c1csc(N)n1 | -3% | 4.02% | -24.5% | 0.657% |  |  | 
10 | C1N2CN3CN1CN(C2)C3 | -5.59% | -12.9% | -29.1% | 5.12% |  |  | 
11 | CN1CCCN(C(c2ccccc2)c2ccc(Cl)cc2)CC1 (stereo not given) |  |  |  | -12.3% | 4.47 µM (active) | 35.5 µM (active) | 20 µM (active)
